In the library only some 7.4% were active in any assay of this set; here they are far more common.
Rab9 promoter act: activators of Rab9 promoter; Huh7 Rab9 promoter-luciferase reporter, luminescence, 24 h; Potency, µM (series often up to 9.22 µM), without a hit: at the top dose activation, negative = inhibition, usual class: activators; 2.8% of 320,000 active; AID 485297; note: % of control where 0% means no effect; nearly all actives have a fitted effect of over 60% in size
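Quantitative HTS format; Huh7 Rab9-luciferase reporter cells (1500/well) receive compound 2 h post-plating, incubate 24 h at 37 °C, then get luciferase reagent for 10 min before luminescence reading.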
SMN2 splice enh: SMN2 splice variant enhancement. HEK293 SMN2-luciferase splicing reporter, luminescence, 30-36 h. Potency, µM (titrated, usually from 46.1 µM), for inactives: at the highest dose activity change, positive = activation, actives largely listed as activators. 2.8% of 210,000 active. AID 1458; note: % of control where 0% means no effect; nearly all actives have a fitted effect of over 55% in size
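HEK293 cells carry an SMN2 minigene-luciferase reporter in which exon 7 inclusion puts luciferase in frame. Cells were seeded at 2000 cells/well, attached for 10-12 hours, then exposed to compounds for 30-36 hours at 37C before ONE-Glo luminescence.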
p53 reactivation: mutant p53 re-activation in reporter cells; 0.063% of 320,000 active; Potency, µM (top dose mostly 92.2 µM), for inactives: top-dose activity change, positive = activation, hits mostly activators; H1299 p53-A138V BP100-luciferase reporter, luminescence, 24 h; note: % of control where 0% means no effect; nearly all actives have a fitted effect of over 45% in size
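p53-null H1299 cells stably carrying temperature-sensitive p53-A138V and a BP100-luciferase reporter were pinned with compounds (4-point, 1:5 series) and held 24 hrs at 37 deg C. Luminescence was read 10 min after detection reagent.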
NPC1 prom act: activates the NPC1 promoter; Huh7 NPC1 promoter luciferase reporter, 24 h; Potency, µM (series often up to 9.22 µM), for inactives: top-dose activation, hits mostly activators; 2.4% of 320,000 active; AID 485313; note: % of control where 0% means no effect; nearly all actives have a fitted effect of over 60% in size
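In 1536-well qHTS, Huh7 cells harboring an NPC1 promoter–luciferase construct received compound for 24 h; activation was quantified by luminescence following luciferase reagent addition.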
ELG1 genotoxic: inducers of genotoxicity in HEK293T ELG1-luciferase cells; Potency, µM (doses to about 46 µM), for the others: at the top dose activity change, positive = activation, actives largely listed as activators; HEK293T ELG1-luciferase reporter, luminescence, 16 h; 1.3% of 330,000 active; note: % of control where 0% means no effect; nearly all actives have a fitted effect of over 60% in size
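HEK293T cells expressing luciferase-tagged ELG1 were exposed to compound or DMSO vehicle for 16 hr at 37 °C and 5% CO2. Luciferase activity was then measured with ONE-Glo after 30 min at room temperature.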
FLuc counter: inhibits or activates purified firefly luciferase, miR-21 counter-screen. Potency, µM (titrated, usually from 57.5 µM), for the others: at the top dose activity change, negative = inhibition, usual class: inhibitors. P08659. AID 588342. 6.9% of 360,000 active. purified FLuc, Km substrates, luminescence inhibition;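 note: plate controls were vehicle for no effect and reference inhibitor for full effect; nearly all actives have a fitted effect of over 55% in size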
Target sequence (P08659 whole entry, looked up): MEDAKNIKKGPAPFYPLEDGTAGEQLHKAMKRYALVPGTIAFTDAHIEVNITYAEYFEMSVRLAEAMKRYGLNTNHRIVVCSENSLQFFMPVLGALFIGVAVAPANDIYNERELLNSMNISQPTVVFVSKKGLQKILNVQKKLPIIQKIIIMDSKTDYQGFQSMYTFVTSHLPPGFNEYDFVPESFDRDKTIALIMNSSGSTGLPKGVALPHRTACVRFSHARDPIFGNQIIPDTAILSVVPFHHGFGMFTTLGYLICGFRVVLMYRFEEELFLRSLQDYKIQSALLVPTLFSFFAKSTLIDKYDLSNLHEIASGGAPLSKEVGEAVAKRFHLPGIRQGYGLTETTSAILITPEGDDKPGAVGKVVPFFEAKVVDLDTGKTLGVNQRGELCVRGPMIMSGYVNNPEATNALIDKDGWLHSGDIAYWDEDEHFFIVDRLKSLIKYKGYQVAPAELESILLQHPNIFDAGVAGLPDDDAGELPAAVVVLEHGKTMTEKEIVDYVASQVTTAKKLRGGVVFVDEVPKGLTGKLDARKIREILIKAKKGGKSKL
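Purified P. pyralis luciferase (10nM final) with 10uM D-luciferin and 10uM ATP (Km levels) in 50mM Tris acetate pH 7.5, 10mM Mg acetate, 0.01% Tween-20, 0.05% BSA; qHTS 6-point titration, ~60 µM downward; luminescence read.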
Numbers without * were called inactive; ? = inconclusive; . = no result shown; [ ] = remark or other dose. Calls come from the whole dose curve; as a rule, active = well fitted curve in the direction sought with a large enough effect; inconclusive = small, poorly fitted or top-dose-only effect, or another doubt; inactive = no such curve, though single readings can be large; an effect the other way counts as inactive or inconclusive. Potency is the fitted concentration of half-maximal effect.

SMILES | Rab9 promoter act | SMN2 splice enh | p53 reactivation | NPC1 prom act | ELG1 genotoxic | FLuc counter
O=C(/C=C/c1ccccc1)NCCOc1ccccc1 | ? | ? | ? | 27% | ? | 24µM*
CC(C)(C)C1CCc2c(sc(NC(=O)C3c4ccccc4Oc4ccccc43)c2C(N)=O)C1 (centres undefined) | . | 6% | . | . | . | -2%
N/C(=N\OC(=O)Cc1ccc(Cl)cc1)c1cccnc1 | -4% | -19% | 13% | 0% | 1% | ?
O=C(CSc1nnc(NC(=O)c2ccccc2F)s1)NC1CC1 | ? | . | 18% | ? | 23% | 15µM*
CCCOc1cccc(-c2cc(C(=O)NN)c3ccccc3n2)c1 | 2% | -83% | 22% | 1% | -2% | 21µM*
O=C1N=c2ccccc2=C1c1sc(NS(=O)(=O)Cc2ccccc2)nc1O | -3% | . | 5% | 2% | 4% | 11µM*
O=C(Nc1ccc2c(c1)OCO2)c1cccc(Cl)c1 | 2.2µM* | 16µM* | ? | 3.2µM* | ? | 9.5µM*
CCCCCCCCCCCCCCC/C=C/[C@@H](O)[C@H](NC(=O)CCCCCCCCCCCCC)OC (tested in a mixture with another compound) | . | -8% | . | . | . | .
COC(CN(C)S(=O)(=O)c1cc2c3c(c1)CCN3C(=O)CC2)OC | -1% | . | -5% | -4% | 5% | -1%
O=c1sc(N2CCN(c3ccccc3F)CC2)nc2ccsc12 | 0.79µM* | 13µM* | ? | 1.4µM* | 7.3µM* | 2.7µM*
Cc1ccc(-n2c(=O)c3c(cnn3C)n(CC(=O)Nc3cc(C)ccc3C)c2=O)cc1 | . | 2% | . | . | . | -1%
Cc1ccc(CNC(=O)CSc2nc3ccccc3nc2Cc2ccc(C)cc2)cc1 | . | . | . | . | . | -5%
COCc1nn2c(N)c(C#N)cnc2c1-c1ccccc1 | -1% | 29% | -3% | -2% | 18% | 13µM*
C=CCn1c(SCc2ccc(C#N)cc2)nnc1-c1cccc(Cl)c1 | -7% | -25% | -11% | -4% | -11% | 2%
CCOc1ccc(CNC(=O)c2ccc(NC(=O)c3nsc4ccccc34)cc2)cc1 | . | . | . | . | . | 7.6µM*
Cc1cc(NC(=O)C2CC2)n(-c2nc3ccccc3s2)n1 | 18% | 0% | 2% | -1% | 7% | 15µM*
CCC(=O)Nc1cccc(-c2cn3ccsc3n2)c1 | -4% | 24% | 0% | 14% | 6% | 17µM*
O=C(Nc1ccccc1F)n1ncc2cc(Cl)ccc21 | 30% | . | 2% | 29% | 4% | -13%
Cc1ccc2nc(SCC(=O)N3CCOCC3)[nH]c2c1 | 1.6µM* | ? | ? | 2.5µM* | 9.2µM* | 6.7µM*
COc1ccc(/C=N/Nc2ccccn2)c(OC)c1OC | ? | ? | 0% | ? | ? | 17µM*
O=C(CCCCl)NC(=S)Nc1ccc(N2CCOCC2)cc1 | 1.4µM* | . | 10% | 2.8µM* | ? | -13%
Cc1cc(C)cc(NC(=O)c2ccc3c(c2)CCN3S(C)(=O)=O)c1 | -5% | . | -3% | 0% | 0% | ?
CN=c1scc(C)n1/N=C/c1ccc(O)cc1O | 0.71µM* | 4.5µM* | 13% | 0.45µM* | ? | 0.43µM*
Cc1nnc(SCC(=O)NC2CC2)s1 | 17% | . | 4% | 0% | 2% | 2%
O=C(Nc1ccc(F)cc1)Nc1csc2c1CCCC2 | . | -9% | . | . | . | ?
SMILES | Rab9 promoter act | SMN2 splice enh | p53 reactivation | NPC1 prom act | ELG1 genotoxic | FLuc counter
CC(C)c1nnc(NC(=O)CC(=O)Nc2ccccc2C(=O)O)s1 | 3.5µM* | -17% | -4% | 2.5µM* | ? | 4.8µM*
CCOc1ccc(C(=O)Nc2c(C(=O)Nc3ccccc3F)oc3ccccc23)cc1OCC | . | 5% | . | . | . | -1%
COc1cc(-c2noc(-c3cccs3)n2)cc(OC)c1OC | 4% | ? | 3% | 1% | 3% | -10%
O=C(c1cc2c(ccc3ccccc32)o1)N1CCN(c2ncc(C(F)(F)F)cc2Cl)CC1 | -7% | 3% | 0% | -1% | -1% | 2%
Cc1ccc(-n2ncc3c(N4CCN(c5ccc(F)cc5)CC4)ncnc32)cc1 | . | . | . | . | . | 0%
Nc1ncnc2c1nc(Br)n2C1OC2COP(=O)(O)O[C@@H]2C1O (some centres undefined) | 2%[46.1 µM] | . | . | 0%[46.1 µM] | . | .
O=C(c1cnn(-c2ccccc2)c1)c1cc(Br)ccc1O | 1% | . | 6% | -2% | 1% | 6%
COC(=O)C(C)N1C(=O)S/C(=C/c2cc(C)n(-c3ccccn3)c2C)C1=O (centres undefined) | 0.89µM* | -42% | 21% | 1.6µM* | 2.6µM* | 3µM*
CCc1ccc2oc(-c3ccc(OC)cc3)cc(=Nc3c(C)n(C)n(-c4ccccc4)c3=O)c2c1 | ? | -104% | 34% | ? | -14% | 8.5µM*
COc1ccccc1-c1ccc(SCc2ccc(F)cc2)nn1 | 24% | 11% | 1% | 16% | 5% | 24µM*
COc1ccccc1-c1ccc(SCC(=O)N2CCOCC2)nn1 | 3% | 1% | -3% | -6% | 4% | 2%
O=C(Nc1ccc(F)cc1)c1ncn(-c2ccccc2)n1 | . | 14µM* | . | . | . | 11µM*
Cc1ccc(NC(=O)N2CCCCCC2)cc1 | ? | . | 21% | ? | ? | 15µM*
COc1ccc(CCNC(=O)c2ccc3c(c2)OCO3)cc1 | ? | . | 21% | 23% | 15% | ?
Cc1ccccc1CCNC(=O)c1ccc(NC(=O)N2CC(C)Sc3ccccc32)cc1 (centres undefined) | . | 15% | . | . | . | -11%
C/C(=N\Nc1nc(C)cc(-c2ccccc2)n1)c1ccc(C)o1 | -15% | -40% | 1% | -6% | -7% | ?
CC(=O)c1cccc(OCc2cc(C(=O)N3CCSCC3)no2)c1 | 3.2µM* | . | ? | ? | 9.2µM* | 11µM*
Cc1cc(=O)[nH]c(SCC(=O)N2CCN(C(=O)c3ccco3)CC2)n1 | . | . | -3% | . | -1% | .
CN(C)/N=C/C=C1\CCC/C(=C\c2ccc(F)c(F)c2)C1=O | 17% | -100% | -10% | 7% | 11% | 21µM*
CN(C(=O)c1ccc2c(=O)n3c(nc2c1)CCCCC3)c1cccc(Cl)c1 | 0% | . | 5% | -4% | -2% | 1%
COc1ccc(NC(=O)CSc2n[nH]c(-c3ccncc3)n2)cc1Cl | . | . | 8% | . | 10% | .
O=C(Nc1ccc(SC(F)(F)F)cc1)c1ccccn1 | 1.4µM* | 2.2µM* | 0% | ? | 2.3µM* | 0.85µM*
CC1CCCN(C(=O)CSc2nnc(-c3cccs3)o2)C1 (centres undefined) | 3.5µM* | . | ? | 2.5µM* | ? | 21µM*
Cc1ccn2cc(-c3cccc(NC(=O)c4ccccc4)c3)nc2c1 | 22% | ? | ? | 3% | 1% | 4.3µM*
